Only some compounds are listed: those with a hit (about 3.5% of all), similar ones and a draw of the others.
mHTT-CaM PPI inh – mutant huntingtin-calmodulin interaction inhibitors – biochemical, AlphaScreen, primary screen; P42858; AlphaScreen His-mHTT/GST-CaM binding, luminescence; inhibition, % at 15 µM; 190,000 compounds, 3.6% hits; AID 1671202, 2021;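 further: 0% = both proteins with DMSO and 100% = one protein alone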
Pf apPOL block – Pf-apPOL inhibitors, biochemical, fluorescence; Plasmodium falciparum apicoplast DNA polymerase (apPOL); Recombinant Pf-apPOL, molecular beacon fluorescence, 1.5 h; inhibition, % at 10 µM; 210,000 compounds, 0.25% hits; AID 1794808, 2022
The depositor's hits bear a star; · = no result shown. No stated cut-off is given here; in the data, active means inhibition above about 50%; inactive means the rest.

SMILES	mHTT-CaM PPI inh	Pf apPOL block
CCC1CCCCN1C(=O)c1ccc(C)c(C)c1 (centres undefined)	2.0	-4.0
CN(CC12CCCC1N(C)C(=O)CC2)C(=O)c1ccc2ccccc2n1 (centres undefined)	0.4	0.9
CC(=O)Nc1nc2n(n1)C(c1ccccc1)C=C(c1ccccc1)N2 (centres undefined)	13.0	14.6
Cc1cccc(NC(=O)c2ccccc2I)c1C	-2.0	4.5
Cc1cc(Cl)ccc1OCC(=O)NCc1ccccc1	-9.8	3.0
CC(C)(C)n1nc2c(c1NC(=O)C(=O)NCc1c(F)cccc1F)CSC2	59.7*	-0.6
COc1ccc(OC)c(N2CCN(Cc3ccccc3F)C(C)C2=O)c1 (centres undefined)	22.4	0.2
O=C(Nc1ccc(Nc2ccc(-n3cccn3)nn2)cc1)c1ncccn1	90.7*	-0.9
O=Cc1cn(CCC(=O)O)c2ccccc12	-1.5	-1.5
CC(C)C1(C)N=C(c2ccc3c(c2)OCO3)CC(c2ccccc2O)N1 (centres undefined)	64.0*	-4.4
COc1cccc(C2Oc3ccc(Cl)cc3C3CC(c4ccco4)=NN32)c1 (centres undefined)	47.0	-12.3
Cc1ccc(C2=NNC3(S2)C(=O)Nc2ccccc23)cc1 (centres undefined)	99.0*	1.4
Cc1ccc(C2CC(c3cccs3)=NN2C(=O)CN(C)C(=O)C2CCCC2)cc1 (centres undefined)	60.8*	-0.9
COc1cncc(C(=O)Nc2cc(F)ccc2F)c1	-11.7	-3.7
O=C(Nc1ccccc1Cl)c1csc(-c2ccc(N3CCCC3)nc2)n1	-3.7	4.5
Nc1ncnc(N(Cc2ccccc2)c2ccccc2)c1[N+](=O)[O-]	10.0	-0.3
N#Cc1ccc(C(=O)N2CCCC(c3nc(CCNC(=O)C4CCC4)cs3)C2)cc1 (centres undefined)	-2.1	-3.1
CC(C)C(=O)OCCCN1C(=O)CCC12CCC(c1ccccc1)CC2 (centres undefined)	69.5*	-9.3
O=C(Nc1ccc(Cl)c(Cl)c1)c1ccc(F)c(S(=O)(=O)NCCc2ccccc2)c1	71.0*	4.6
O=C(Nc1nnc(-c2ccsc2)o1)c1cc(-c2ccccc2)on1	-4.0	-228.4
NNC(=O)CNC(=O)c1ccccc1	0.3	61.8*
CCOc1ccc(C(=O)Nc2ccccn2)cc1[N+](=O)[O-]	4.0	-7.3
CCN1CCN(C(=O)c2sc(-c3cn(C(C)C)c4ncccc34)nc2C)CC1	20.5	-6.3
O=C(NCc1cccnc1)c1cc(-c2cccs2)nc2ccccc12	-2.0	-1.9
COc1cccc2sc(NC(=O)C3CCN(S(=O)(=O)c4cccs4)CC3)nc12	-1.1	2.4
SMILES	mHTT-CaM PPI inh	Pf apPOL block
COc1ccc(-c2nnc(N3CCC(C(=O)N4CCCC(C)C4)CC3)o2)cc1 (centres undefined)	10.9	-1.1
CC(C)CSC1=NSC2=NC(=O)/C(=C\c3ccc([N+](=O)[O-])o3)C(=N)N12	79.0*	-2.7
CC(=O)c1ccc(NC(=O)c2ccc(NC(=O)C3COc4ccccc4O3)cc2)cc1 (centres undefined)	9.2	-5.4
COc1ccc(OC)c(NC(=O)Cc2ccc(OC)c(OC)c2)c1	9.5	85.5*
Cc1ccccc1NC(=O)c1cc(S(=O)(=O)Nc2ccc(Br)cc2)ccc1Cl	8.3	-1.7
CCOc1ccc(N=C2C(=O)N(CN3CCCCC3)c3ccccc32)cc1	65.0*	11.9
O=C(NCC1(c2ccc(F)cc2)CCOCC1)C(=O)Nc1ccc(F)c(F)c1	-6.9	-0.9
Cc1ccc(C(=O)N2CCC(CC(=O)NC3CC3)CC2)cc1	-1.5	-5.2
CN(C)c1ccc(C2C3=C(CCCC3=O)Nc3nc(SCc4ccccc4F)[nH]c(=O)c32)cc1 (centres undefined)	52.0*	-5.4
CCOC(=O)C(NC(=O)c1ccco1)(Nc1ccc(Cl)cc1)C(F)(F)F (centres undefined)	·	-0.1
Cc1[nH]n2c(=O)cc(Cc3ccccc3)nc2c1-c1ccc(Cl)cc1	62.5*	-3.3
COc1cccc(C2C(C(=O)Nc3ccccc3)=C(C)N=C3SCC(=O)N32)c1 (centres undefined)	16.0	-3.3
CC(NCC(O)Cn1c2ccccc2c2ccccc21)C(=O)O (centres undefined)	3.8	-5.9
CCN1CCn2cc(C(=O)N3CCN(c4ccccc4)CC3)nc2C1	4.6	-2.2
O=C(c1ccco1)N1CCCC2(CC(c3cccc(Cl)c3)=CO2)C1 (centres undefined)	90.5*	-3.6
Cc1ccc(CNC(=O)C2(C)Oc3cccnc3NC2=O)cc1 (centres undefined)	-5.5	-5.5
CCCCC(=O)NC(c1cccs1)c1cc(Cl)c2cccnc2c1O (centres undefined)	28.0	-3.7
O=C(NCc1ccc(F)cc1)N1CC2CCCN2c2ccccc21 (centres undefined)	77.3*	-4.0
Cc1cc(Cl)ccc1NC(=O)C1CCN(c2nccc3sccc23)CC1	11.0	-2.3
CN(C)c1ccc(Nc2nc(-c3ccncc3)cs2)cc1	38.9	-0.7
CC(C)NC(=O)c1ccccc1NC(=O)CSCc1ccccc1Cl	-3.2	-3.9
Cc1cccc(C(=O)Nc2ccc(NC(=O)c3cc4ccccc4o3)cc2)c1	-0.8	-0.2
COc1ccccc1C(=O)Nc1nc2n(n1)C(c1ccccc1)C=C(c1ccccc1)N2 (centres undefined)	68.0*	-3.0
CCCNc1cc(N2CCC(CCC(=O)N3CCC(COC)CC3)CC2)ncn1	8.8	-1.2
COC(=O)C1=C(N)Oc2c(oc(CO)cc2=O)C1c1ccc(Cl)cc1 (centres undefined)	2.0	-2.4
SMILES	mHTT-CaM PPI inh	Pf apPOL block
Cc1nc(C)c(Cc2ccc(Cl)cc2)c(N2CCN(S(C)(=O)=O)CC2)n1	22.1	-2.8
CN(C)c1ccc(-c2nc3n(n2)C(c2ccc(F)cc2)C2=C(CCCC2=O)N3)cc1 (centres undefined)	50.6*	-2.1
O=C(NC(Nc1cccc([N+](=O)[O-])c1)C(Cl)(Cl)Cl)c1cccnc1 (centres undefined)	7.0	0.0
Cc1ccc(OCC(=O)N2CCN(C(=O)CC(C)C)CC2)cc1	-0.5	0.0
O=C(NC1=NCCS1)c1ccc2nc(-c3ccco3)c(-c3ccco3)nc2c1	71.6*	-3.9
CSc1oc(-c2ccccc2)nc1S(=O)(=O)c1ccc(Cl)cc1	-8.0	-2.6
Cc1ccc(C(=O)N2CCC(CCNS(=O)(=O)c3cccc(C)c3)CC2)cc1	44.4	1.1
COc1cccc(CN2CCc3nc(N4CCC(C)CC4)ncc3C2)c1OC	22.8	-2.9
CCCCC(=O)NC(c1ccc2c(c1)OCO2)c1cc([N+](=O)[O-])c2cccnc2c1O (centres undefined)	98.7*	-5.9
Cc1ccc(C)c(C2=NC3(CCN(C)CC3)NC(c3cc(Cl)ccc3O)C2)c1 (centres undefined)	98.2*	1.1
CCOc1ccc(NC(=O)CN2CCC3(CC2)N=C(c2cccc(Cl)c2)C(=O)N3)cc1	30.7	2.7
CCn1c(-c2cc(NC(=O)C3CC3)n[nH]2)cc2c(OC)cccc21	50.3*	-5.4
COc1ccc(S(=O)(=O)Oc2ccc3c(c2)OC(=Cc2cccc(OC)c2)C3=O)cc1	13.2	9.4
Cc1nc2c(C(=O)NCCc3ccccc3Cl)c[nH]n2c(=O)c1Cl	57.0*	-14.8
COc1ccc(C(=O)N2CCC(C(=O)O)CC2)cc1S(=O)(=O)N1CCC(C)CC1	-0.5	-4.4
O=C(CSc1nnc(COc2ccc3c(c2)CCCC3)o1)NCc1ccccc1	0.0	95.4*
O=C(NCc1cccc(Cl)c1)c1cc2n(n1)CCCN(Cc1ccccc1)C2=O	-6.7	0.7

Screening results (PubChem BioAssay)
